RGS12 GoLoco inh = qHTS Assay for Inhibitors of RGS12 GoLoco Motif Activity (Red Fluorophore); Gai1:RGS12 GoLoco peptide FP, rhodamine, 10 min; Guanine nucleotide-binding protein G(i) subunit alpha-1 (Homo sapiens), P63096; Potency, µM (series often up to 61.6 µM), for inactives: at the top dose activity, negative = inhibition, actives largely listed as inhibitors; 230,000 tested, 0.44% active; active means well fitted inhibition curve with a large enough effect, not every such curve was filed as active; inactive means no such curve, though single readings can be large or run the other way; further: potency means the concentration at half of the fitted maximal effect; on the % scale 0 is the no-effect control and ±100 the full control effect; nearly all actives have a fitted effect of over 30% in size
ERK EGF inh = qHTS Assay for Inhibitors of the ERK Signaling Pathway using a Homogeneous Screening Assay; Stimulation with EGF. AID 1454, 2008. HEK293-V1b, EGF-stimulated phospho-ERK AlphaScreen. Potency, µM (series often up to 11.5 µM), for the others: at the top dose activity change, negative = inhibition, most hits filed as inhibitors. 130,000 tested, 0.41% active;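 further: potency means the concentration at half of the fitted maximal effect; plate controls were stimulated vehicle wells for no effect and unstimulated vehicle basal for full effect; nearly all actives have a fitted effect of over 55% in size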
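In this qHTS, HEK293 cells with stable type-1 vasopressin (V1b) receptor were exposed to compound at 37C for 30 min, stimulated 5 min with EGF at 25 nM, lysed, and probed for phospho-ERK by AlphaScreen.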
CBFb-RUNX1 inh = qHTS Assay for Compounds Blocking the Interaction Between CBF-beta and RUNX1 for the Treatment of Acute Myeloid Leukemia; AlphaScreen CBFb-His/RUNX1-biotin binding, biochemical; Potency, µM (titrated, usually from 59.8 µM), for inactives: at the top dose activity, negative = inhibition, actives largely listed as inhibitors; AID 1477, 2009; 230,000 tested, under 10 active; Runt-related transcription factor 1 (Homo sapiens) + Core-binding factor subunit beta …; further: % of control where 0% means no effect
Target sequence (Q01196 whole entry, looked up): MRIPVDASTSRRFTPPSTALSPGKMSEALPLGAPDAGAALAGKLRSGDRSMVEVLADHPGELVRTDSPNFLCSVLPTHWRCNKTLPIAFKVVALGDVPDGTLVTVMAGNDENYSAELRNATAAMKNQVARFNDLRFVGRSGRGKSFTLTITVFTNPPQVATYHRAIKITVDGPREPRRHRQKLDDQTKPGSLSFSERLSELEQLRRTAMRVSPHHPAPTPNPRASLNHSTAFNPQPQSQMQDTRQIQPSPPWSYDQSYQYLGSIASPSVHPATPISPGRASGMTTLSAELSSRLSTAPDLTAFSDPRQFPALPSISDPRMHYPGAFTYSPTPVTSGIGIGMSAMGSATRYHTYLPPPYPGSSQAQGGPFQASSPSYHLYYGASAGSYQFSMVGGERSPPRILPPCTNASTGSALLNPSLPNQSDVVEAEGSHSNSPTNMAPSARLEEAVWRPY
Target sequence (Q13951 whole entry, looked up): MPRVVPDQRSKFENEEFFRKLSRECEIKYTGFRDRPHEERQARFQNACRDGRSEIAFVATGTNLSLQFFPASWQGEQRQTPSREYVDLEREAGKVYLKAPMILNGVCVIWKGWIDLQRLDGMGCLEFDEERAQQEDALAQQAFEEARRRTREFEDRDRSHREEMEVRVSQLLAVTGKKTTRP
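Compounds were screened at multiple concentrations against a preformed CBF-beta(His)/RUNX1(biotin) complex (30 nM of each) for 15 min at room temperature, followed by 90 min with nickel and streptavidin beads and AlphaScreen reading.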
Active calls of the source: *; ? = inconclusive; · = no result shown; ! = not active in a repeat; [ ] = remark or other dose. Rows were chosen to be rich in hits. Some 0.5% of all compounds tested hit in one or more screens of this group. Unless noted, the call rests on the fitted dose curve; in most records, active means well fitted curve in the direction sought with a large enough effect; inconclusive means small, poorly fitted or top-dose-only effect, or another doubt; inactive means no such curve, though single readings can be large; an effect the other way counts as inactive or inconclusive.

SMILES | RGS12 GoLoco inh | ERK EGF inh | CBFb-RUNX1 inh
CCCCCCn1c(=O)[nH]c2nc3cc(N)c(C)cc3nc2c1=O | -28.4% | 8.0% | -17.6%
CCOC(=O)Cc1nnc(NC(=O)c2ccccc2OCC)s1 | 0.0% | 3.2% | -3.3%
CC/C=C\C/C=C\C/C=C\C/C=C\C/C=C\C/C=C\CCC(=O)NCCCC(=O)O | -2.0% | -11.1% | -0.5%
COc1ccc(OC)c(C2=Nn3c(nnc3-c3ccccc3OC)SC2)c1 | · | · | 1.3%
COc1ccc(C(=O)c2ccccc2)c(O)c1O | 0.9% | ? | ·
C=CC[n+]1ccc(/C=C2\C=Cc3cc(C)ccc3N2CC)c2ccccc21 | 178.2% | 14.1µM* | ?
COC(=O)[C@@]1(Cc2ccccc2)[C@H]2c3cc(C(=O)N4CCCC4)n(Cc4ccc(O)c(OC)c4)c3C[C@H]2CN1C(=O)c1ccccc1 | 12.2% | 2.3% | -16.2%
Cc1ccc(S(=O)(=O)Nc2ccccc2C(=O)c2ccc(C)c(C)c2)cc1 | 2.9%[14.2 µM] | · | ·
CCOC(=O)C1=CC2(CC)CCCN3CCc4c(n1c1ccccc41)C32 (stereo unspecified) | -3.7% | · | 11.7%
CN=c1scc(-c2ccc(OC)cc2)n1/N=C(\C)c1cccnc1 | -6.1% | 22.4µM* | ?
COc1ccc(C2CC(=O)C3=C(C2)Nc2ccccc2N(C(=O)CCC(=O)O)C3c2ccc(F)cc2)cc1 (stereo unspecified) | 5.62µM* | -2.4%[57.5 µM] | 5.0%
IC(I)I | 14.1µM* | · | 0.7%[21.7 µM]
O=[N+]([O-])c1cccc(/C=N/Nc2nnc(-c3ccccc3)c(-c3ccccc3)n2)c1 | 8.9% | -16.6% | -0.1%
O=C(c1ccc(-c2ccccc2)cc1)C1CCCN(Cc2ccncc2)C1 (stereo unspecified) | 21.0% | ? | 1.1%
CCC(=O)OCC(=O)C1(OC(=O)CC)C(C)CC2C3CCC4=CC(=O)C=CC4(C)C3(Cl)C(O)CC21C (stereo unspecified) | 2.9% | 12.5% | 9.3%
CNC(=O)CSc1nnc(-c2ccccc2)n1C | 7.1% | -3.7% | 1.1%
O=C1C=CC2=C3c4cc(O)c(O)cc4CC3(O)COC2=C1O (stereo unspecified) | 2.51µM* | ? | ?
CC(C)CN1CCCC2(CCN(C(=O)c3cnccn3)CC2)C1 | 3.6% | -11.1% | ·
Cn1c(=O)c2[nH]c(-c3ccccc3)c(O)c2n(C)c1=O | -18.5% | -0.4% | 4.7%
CCOc1ccc(C2OC34CCCCC3C(C#N)(C#N)C2(C#N)C(=N)O4)cc1OC (stereo unspecified) | 1.41µM* | · | -4.8%
Cc1ccc(C)c(N=Nc2nc3ccccc3n2C)c1 | -12.6% | · | -6.2%
O[C@@H]1CCN2Cc3ccccc3N=C12 | · | · | 10.4%
COc1ccccc1-c1cc(=O)c2cccc(OC)c2o1 | 3.3% | 24.3% | ·
Cc1nc2cnc(N3CCN(C)CC3)nc2n(C)c1=O | 24.1% | · | ·
O=C1C=CC(=O)C2=C1C1c3ccccc3C2c2ccccc21 | 17.8µM* | -12.9% | -13.8%
SMILES | RGS12 GoLoco inh | ERK EGF inh | CBFb-RUNX1 inh
CSCC[C@H](NC(=O)[C@@H]1CCCN1C(=O)CNC(=O)[C@H](CCCCN)NC(=O)[C@H](Cc1cnc[nH]1)NC(=O)[C@H](CO)NC(=O)[C@H](CC(C)C)NC(=O)[C@H](CCCN=C(N)N)NC(=O)[C@@H]1CCCN1C(=O)[C@H](CCCN=C(N)N)NC(=O)[C@@H]1CCC(=O)N1)C(=O)N1CCC[C@H]1C(=O)N[C@@H](Cc1ccccc1)C(=O)O | · | · | 27.2%
C=CCC(C)(O)c1ccccc1 (stereo unspecified) | -3.0% | -5.7% | -4.4%
Cc1ccc(-n2sc3ccccc3c2=O)cc1 | 10µM* | -1.9% | -3.4%
COc1ccc(CNc2nc3ccccc3n2C)c(OC)c1 | -7.5% | 1.2% | 8.3%
O=S(=O)(c1ccc(Cl)c(NC(=S)N/N=C/c2ccc(O)cc2)c1)N1CCOCC1 | 15.3% | 28.2µM* | -7.9%
C=CC1=C2C=C(C3CC3)N(C3CCCC3)C=C2C(=O)C(C)(OC(=O)c2ccco2)C1=O (stereo unspecified) | 2.1%[14.2 µM] | · | -0.1%[13.1 µM]
O=C(O)c1ccc(Nc2cc(Cl)c3nonc3c2[N+](=O)[O-])cc1 | 14.1µM* | 6.4% | 4.2%
CC(C)C[C@H](N)C(=O)N[C@H](C(=O)N[C@@H](CCCN=C(N)N)C(=O)N[C@H](CS)C(=O)NCC(=O)N[C@@H](CCCCN)C(=O)N[C@@H](Cc1cnc[nH]1)C(=O)N[C@@H](CO)C(=O)N[C@@H](CCCN=C(N)N)C(=O)O)C(C)C | · | · | 1.8%
CC1NC(C(=O)O)Cc2c1[nH]c1ccccc21 (stereo unspecified) | 4.0% | · | -4.7%
CCC(CC)Nc1ccc(C(CC(N)=O)NC(=O)Cc2ccc(Br)cc2)cc1[N+](=O)[O-] (stereo unspecified) | 1.9% | -10.0%[57.5 µM] | 3.1%
OC(COCc1ccccc1)Cn1cnc2ccccc21 (stereo unspecified) | 3.7% | · | 0.0%
C=CCN(C(C(=O)OC)C(C)C)S(=O)(=O)CCl (stereo unspecified) | · | · | 0.4%
COc1cc(-c2oc3cc(O)cc(O)c3c(=O)c2OC[C@@H]2OC(O[C@@H]3O[C@@H](C)[C@H](O)[C@@H](O)[C@H]3O)[C@@H](O)[C@H](O)[C@@H]2O)ccc1O (stereo partly specified) | · | · | 10.7%
C/C(CCN1CCCc2nc(C)c(C)cc21)=N\OC[C@@H](O)COCc1ccco1 | · | · | 8.2%[13.1 µM]
C/C(N)=C(/C#N)C(=O)COC(=O)c1cccc(O)c1 | 8.8% | 28.2µM* | 3.2%
COc1ccc(/C=C/C2=C[C@]3(C)C[C@]2(C)[C@H](c2ccc(OC)cc2)CC3=O)cc1 | -2.3% | -6.0% | 8.2%
CC(=O)OC1CC(OC(C)=O)[C@]2(C)C(CC(=O)[C@]3(C)C2CC[C@@]2(C)C(c4ccoc4)OC(=O)C4O[C@@]423)C1(C)C (stereo partly specified) | 22.4µM* | 4.4% | -3.1%
Cc1ccc(-c2csc(=Nc3cccnc3)n2CCCn2ccnc2)cc1C | -0.2% | 28.2µM* | ?
COC(=O)c1ccc(C(NC(=O)OCc2ccccc2)/C(=C/[C@@H](C)C(=O)NCc2ccccc2)c2cccnc2)cc1 (stereo partly specified) | 3.1% | -4.0% | 6.1%
CN1CCN(c2ncnc3ccc(-c4ccccc4C(F)(F)F)cc23)CC1 | 1.4% | · | ·
COc1ccc(-n2cccc2/C=C2/NC(=O)N(c3cccc(Cl)c3)C2=O)cc1 | 3.55µM* | -4.0% | -5.8%
CC(=O)[C@]1(O)Cc2c(O)c3c(c(O)c2[C@@H](O[C@H]2C[C@H](N)[C@H](O)[C@H](C)O2)C1)C(=O)c1c(O)cccc1C3=O | 0.794µM* | · | -22.0%
CCCCOC(=O)c1ccc(N=Nc2c(C)c(C#N)c(O)[nH]c2=O)cc1 | -0.1% | 0.4%[57.5 µM] | -10.7%
COC(=O)c1ccc2c(c1)nc(C)n2CCO | 0.2% | · | 16.5%
O=C(Cn1c2[n+](c3ccc(C(F)(F)F)cc31)CCCCC2)Nc1ccc(Br)cc1 | 17.8µM* | -6.5% | 5.4%
CCOC(=O)c1ccc2c(c1)n(CCO)c(C)[n+]2CC | 1.58µM* | · | -0.7%
Cc1nnc(SCC2=C(C(=O)O)N3C(=O)C(NC(=O)Cn4cnnn4)[C@@H]3SC2)s1 (stereo partly specified) | -2.2% | 7.7% | -12.6%
COC(=O)[C@H](COC(C)(C)C)NC(=O)O[C@@H]1C(=O)c2cc(Br)ccc2O[C@H]1c1cccc(OC)c1 | -2.8% | ? | -8.2%

Screening results deposited in PubChem by National Center for Advancing Translational Sciences (NCATS).
